PubChem BioAssay AID1159580 (chemical genetic matrix, 2015)
Several values for one entry are separate records, joined by “and”; a condition that tells them apart may be missing. Equal entries are not always repeated. The campaign covered roughly 5,500 compounds. About 2,000 (36%) were called active. Another 18% or so got no clear call; they are omitted. This is one part of the list. A number with no mark means an inactive call. Rule as the data show it: active = normalized growth mostly below about 0.91 (no sharp cut-off); inconclusive = no clear call, values can overlap the other calls; inactive = mostly above about 0.92.

Test: chemical genetic growth profiling, strain panel (AID 1159580);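 also: tested at 20 µM; growth read once vehicle control cultures reached saturation at 30 °C; 1 = growth at the plate median or of vehicle wells; lower values mean less growth of the strain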
Settings: S. cerevisiae deletion strains, growth OD

COc1cc(OC)c2ccc(=O)oc2c1 gave a normalized growth (locus YAL013W, strain DEP1, hits give low values) of 1.01, a normalized growth (locus YAL021C, strain ccr4, hits give low values) of 1 and a normalized growth (locus YAL026C, strain drs2, hits give low values) of 0.964. The normalized growth (locus YAL030W, strain snc1, hits give low values) was 0.976, the normalized growth (locus YBL061C, strain skt5, hits give low values) was 0.966 and the normalized growth (locus YBR009C, strain hhf1, hits give low values) was 0.935. The normalized growth (locus YBR021W, strain FUR4, hits give low values) was 0.949, the normalized growth (locus YBR023C, strain chs3, hits give low values) was 0.964 and the normalized growth (locus YBR171W, strain sec66, hits give low values) was 0.972. For the same molecule, the normalized growth (locus YBR229C, strain ROT2, hits give low values) was 1.01, the normalized growth (locus YBR231C, strain swc5, hits give low values) was 0.963 and the normalized growth (locus YBR279W, strain paf1, hits give low values) was 0.973. For the same molecule, the normalized growth (locus YCL011C, strain gbp2, hits give low values) was 0.962, the normalized growth (locus YCL016C, strain dcc1, hits give low values) was 0.968 and the normalized growth (locus YCL029C, strain bik1, hits give low values) was 1. It also gave a normalized growth (locus YCL061C, strain MRC1, hits give low values) of 0.974, a normalized growth (locus YCL069W, strain vba3, hits give low values) of 0.992 and a normalized growth (locus YCR088W, strain abp1, hits give low values) of 0.984. The normalized growth (locus YDL005C, strain med2, hits give low values) was 0.987, the normalized growth (locus YDL035C, strain GPR1, hits give low values) was 0.99 and the normalized growth (locus YDL040C, strain nat1, hits give low values) was 0.974. For the same molecule, the normalized growth (locus YDL074C, strain BRE1, hits give low values) was 0.979, the normalized growth (locus YDL101C, strain DUN1, hits give low values) was 1.01 and the normalized growth (locus YDL134C, strain PPH21, hits give low values) was 0.992. The normalized growth (locus YDL185W, strain tfp1, hits give low values) was 0.982, the normalized growth (locus YDL192W, strain arf1, hits give low values) was 0.988 and the normalized growth (locus YDR001C, strain nth1, hits give low values) was 0.975. The normalized growth (locus YDR069C, strain doa4, hits give low values) was 0.951, the normalized growth (locus YDR101C, strain arx1, hits give low values) was 0.994 and the normalized growth (locus YDR137W, strain rgp1, hits give low values) was 0.922. The normalized growth (locus YDR150W, strain NUM1, hits give low values) was 1, the normalized growth (locus YDR159W, strain sac3, hits give low values) was 0.971 and the normalized growth (locus YDR162C, strain NBP2, hits give low values) was 1. The normalized growth (locus YDR195W, strain ref2) was 1.19 [resistant] (active), the normalized growth (locus YDR297W, strain sur2, hits give low values) was 0.978 and the normalized growth (locus YDR318W, strain mcm21, hits give low values) was 1. For the same molecule, the normalized growth (locus YDR334W, strain swr1, hits give low values) was 0.962, the normalized growth (locus YDR335W, strain msn5, hits give low values) was 0.974 and the normalized growth (locus YDR388W, hits give low values) was 1.01. For the same molecule, the normalized growth (locus YDR392W, strain spt3, hits give low values) was 0.736 (active), the normalized growth (locus YDR502C, strain sam2, hits give low values) was 0.989 and the normalized growth (locus YEL003W, strain gim4, hits give low values) was 0.973. For the same molecule, the normalized growth (locus YEL037C, strain rad23, hits give low values) was 0.961, the normalized growth (locus YEL061C, strain CIN8 (second series), hits give low values) was 0.964 and the normalized growth (locus YEL061C, strain CIN8, hits give low values) was 1. The normalized growth (locus YER015W, strain faa2, hits give low values) was 0.973, the normalized growth (locus YER016W, strain bim1, hits give low values) was 0.975 and the normalized growth (locus YER110C, hits give low values) was 0.983. The normalized growth (locus YER111C, strain swi4, hits give low values) was 0.965, the normalized growth (locus YER155C, strain BEM2 (second series), hits give low values) was 0.661 (active) and the normalized growth (locus YER155C, strain BEM2, hits give low values) was 0.999. For the same molecule, the normalized growth (locus YER167W, strain BCK2, hits give low values) was 1.02, the normalized growth (locus YFR010W, strain ubp6, hits give low values) was 0.951 and the normalized growth (locus YGL078C, strain dbp3, hits give low values) was 0.995. It also gave a normalized growth (locus YGL086W, strain mad1, hits give low values) of 1, a normalized growth (locus YGL167C, strain pmr1, hits give low values) of 0.965 and a normalized growth (locus YGL173C, strain kem1, hits give low values) of 0.945. The normalized growth (locus YGL227W, strain vid30, hits give low values) was 0.974, the normalized growth (locus YGL240W, strain doc1, hits give low values) was 0.868 (active) and the normalized growth (locus YGL248W, strain PDE1, hits give low values) was 1.01. It also gave a normalized growth (locus YGL253W, strain hxk2, hits give low values) of 0.974, a normalized growth (locus YGR078C, strain PAC10, hits give low values) of 0.989 and a normalized growth (locus YGR135W, strain pre9, hits give low values) of 0.977. For the same molecule, the normalized growth (locus YGR229C, strain SMI1, hits give low values) was 0.993, the normalized growth (locus YGR252W, strain gcn5, hits give low values) was 0.846 and the normalized growth (locus YHR013C, strain ard1, hits give low values) was 0.944. The normalized growth (locus YHR027C, strain rpn1, hits give low values) was 0.981, the normalized growth (locus YHR030C, strain SLT2, hits give low values) was 1.01 and 0.997 and the normalized growth (locus YHR079C, strain IRE1 (second series), hits give low values) was 1.01. For the same molecule, the normalized growth (locus YHR079C, strain IRE1, hits give low values) was 0.989, the normalized growth (locus YHR094C, strain hxt1, hits give low values) was 1 and the normalized growth (locus YHR129C, strain ARP1, hits give low values) was 1.01. It also gave a normalized growth (locus YHR142W, strain chs7, hits give low values) of 0.955, a normalized growth (locus YHR200W, strain rpn10, hits give low values) of 0.988 and a normalized growth (locus YIL066C, strain RNR3, hits give low values) of 1.01. For the same molecule, the normalized growth (locus YIL073C, strain SPO22, hits give low values) was 0.982, the normalized growth (locus YIL125W, strain kgd1, hits give low values) was 1 and the normalized growth (locus YIR030C, strain dcg1, hits give low values) was 1. The normalized growth (locus YJL092W, strain hpr5, hits give low values) was 0.972, the normalized growth (locus YJL095W, strain BCK1 (second series), hits give low values) was 0.98 and the normalized growth (locus YJL095W, strain BCK1, hits give low values) was 0.985 and 1.01. The normalized growth (locus YJL115W, strain asf1, hits give low values) was 0.969, the normalized growth (locus YJL129C, strain trk1, hits give low values) was 0.995 and the normalized growth (locus YJL134W, strain LCB3, hits give low values) was 1.01. The normalized growth (locus YJL154C, strain vps35, hits give low values) was 0.984, the normalized growth (locus YJL164C, strain tpk1, hits give low values) was 0.962 and the normalized growth (locus YJL166W, strain qcr8, hits give low values) was 0.945. The normalized growth (locus YJL168C, strain set2, hits give low values) was 1, the normalized growth (locus YJL187C, strain SWE1 (second series), hits give low values) was 1.01 and the normalized growth (locus YJL187C, strain SWE1, hits give low values) was 0.97. The normalized growth (locus YJR043C, strain POL32, hits give low values) was 0.993 and the normalized growth (locus YJR066W, strain TOR1, hits give low values) was 0.958.
